Measurements from PubChem BioAssay AID540317 (National Center for Advancing Translational Sciences (NCATS), 2011).
The campaign covered roughly 390,000 compounds. About 2,200 (0.56%) were called active. Inconclusive results (about 3%) are left out. The list comes from a sample in which actives are over-represented; it also holds similar structures and randomly drawn compounds. Unmarked numbers belong to inactive results. Calls follow the shape of the dose curve; as a rule, active = well fitted inhibition curve with a large enough effect; inconclusive = small, poorly fitted or top-dose-only effect; inactive = no such curve, though single readings can be large or run the other way.

biological target: Chromobox protein homolog 1 (Homo sapiens) (UniProt P83916); assay: HTS for Inhibitors of HP1-beta Chromodomain Interactions with Methylated Histone Tails; details: AlphaScreen HP1-beta / biotin-H3K9me3 peptide binding; series mostly up to 114 µM; activity change, negative = inhibition: at the top concentration; also: nearly all actives have a fitted effect of over 70% in size
Summary of the method: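 AlphaScreen: HP1-beta (50 nM) preformed 30 min with biotin-H3(1-18)K9me3 peptide (50 nM) in PBS pH 7.4, 0.01% Tween-20. Compound added for 30 min at RT, then streptavidin donor/nickel chelate acceptor beads (10 ug/mL) for 30 min.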
Potency is read from the fitted curve at half-maximal effect.

Sequence of Chromobox protein homolog 1 (Homo sapiens) (P83916 whole entry, looked up): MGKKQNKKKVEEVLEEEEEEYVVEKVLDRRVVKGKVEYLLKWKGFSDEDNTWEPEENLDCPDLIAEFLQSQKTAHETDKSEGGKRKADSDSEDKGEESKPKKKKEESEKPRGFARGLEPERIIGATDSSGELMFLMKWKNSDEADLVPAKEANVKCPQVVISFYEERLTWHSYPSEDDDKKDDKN

Going from `COc1ccc(C(=O)COC(=O)C(O)c2ccccc2)c(OC)c1` (stereo not given) to `COc1ccc(S(=O)(=O)NNC(=O)Nc2ccc(C)cc2)c(OC)c1`, the “activity change, negative = inhibition” value rises from 24.5% to 28.3%.

First: COc1ccc(/C=C2/C(=O)OCc3cc(OC)c(OC)cc32)c(OC)c1
Second: COC(=O)c1scc(-c2ccc(C)cc2)c1S(=O)(=O)Nc1cc(Cl)c(OC)cc1OC
The “activity change, negative = inhibition” value of the first is lower: 1.57% for the first, 15.8% for the second.

Compared with `O=C(CCc1cn(Cc2ccc(F)cc2)c2ccccc12)NC1CCCCC1`, `CCc1ccccc1N1C(=O)CN(S(=O)(=O)CC)CC1(C)C(=O)NC1CCCCC1` (stereo not given) is higher in “activity change, negative = inhibition” value: 9.66% for the first, 39.3% for the second.

First: CCOc1ccc(NC(=O)c2ncoc2-c2ccco2)cc1
Second: CCOc1ccc(NC(=O)CSc2nnc3c(n2)[nH]c2ccc(S(=O)(=O)N4CCOCC4)cc23)cc1
The “activity change, negative = inhibition” value of the first is lower: -8% for the first, 11.7% for the second.

Compared with `CCN(CC)CCNC(=O)Cn1ncc2c3ccccc3n(Cc3ccccc3C)c2c1=O`, `COc1ccc(OC)c(NC(=O)CSC2=Nc3ccccc3C3=NC(CC(=O)NCc4ccc(F)cc4)C(=O)N23)c1` (stereo not given) is lower in “activity change, negative = inhibition” value: 27.7% for the first, -3.25% for the second.

First: Cc1ccc(C(=O)CC2(O)C(=O)N(CCc3ccccc3)c3ccc(Br)cc32)cc1 (stereo not given)
Second: COc1cccc(-c2nc(S(=O)(=O)c3ccc(C)cc3)c(NCc3ccccc3)o2)c1
The “activity change, negative = inhibition” value of the first is lower: 7.9% for the first, 76.4% for the second.

Going from `CCCCN1C(=O)/C(=C(/C#N)C(N)=O)c2ccccc21` to `CCCN1CCC(=O)N(C(CSc2ccc(OC)cc2)Cc2ccccc2)CC1` (stereo not given), the “activity change, negative = inhibition” value rises from 23.7% to 30.4%.

First: COc1ccc(CCNC(=O)c2ccc(-n3c(C)cc4c3CCCC4)cc2)cc1OC
Second: COc1ccc(C(=O)Nc2ccc(-n3nncc3-c3ccccc3)cc2)cc1OC
The “activity change, negative = inhibition” value of the first is higher: 10.2% for the first, -12.4% for the second.

Going from `CCOC(=O)c1ccc(NC(=O)c2c(NCc3cccs3)sc3c2CCCC3)cc1` to `O=C(COc1ccccc1)Nc1ccc(N2CCN(C(=O)c3cccs3)CC2)cc1`, the “activity change, negative = inhibition” value falls from -7.25% to -10.2%.

Going from `O=C(CN1CCN(c2ncc(C(F)(F)F)cc2Cl)CC1)Nc1ccc2c(c1)OCO2` to `Cc1cc(Nc2cc(N3CCN(C)CC3)nc(Sc3ccc(NC(=O)C4CC4)cc3)n2)n[nH]1`, the “activity change, negative = inhibition” value falls from 11.5% to 9.95%.

Compared with `COc1ccc(S(=O)(=O)c2c(Nc3cccc(Cl)c3)sc(C(=O)c3ccccc3)c2N)cc1`, `COc1ccc(S(=O)(=O)Nc2cccc3cccnc23)c(N)c1` is higher in “activity change, negative = inhibition” value: 11.4% for the first, 13% for the second.

Going from `O=C1Cc2cc(S(=O)(=O)Nc3ccc(OC(F)(F)F)cc3)cc3c2N1CCC3` to `COc1ccc(Cl)cc1S(=O)(=O)N1CCC(c2ccncc2)CC1`, the “activity change, negative = inhibition” value rises from 43.4% to 54.6%.

First: O=C(NCCCO)c1nn(-c2ccc(Cl)cc2)nc1CO
Second: Cc1cc2nn(-c3ccc(Cl)cc3)nc2cc1NC(=O)C(C)C
The “activity change, negative = inhibition” value of the first is lower: 20.1% for the first, 35.5% for the second.

First: Oc1c(Br)cc(/C=N/NC(=S)NCC2CCCO2)cc1Br (stereo not given)
Second: Cc1ccc2c(c1)N(C(=O)Nc1ccc(Br)cc1F)CCO2
The “activity change, negative = inhibition” value of the first is higher: 19% for the first, 11.8% for the second.

Going from `CC1(C)N=C(SCc2ccccc2Cl)c2ccccc2N1` to `Clc1ccccc1CSc1nncn2c1cc1occc12`, the “activity change, negative = inhibition” value falls from 259% to 4.73%.

First: Fc1ccc(CSc2nc(NCc3ccccc3)c3ccccc3n2)cc1
Second: Cc1ccc(CNC(=O)CCc2c(C)nn(-c3ccc(N4CCCC4)nn3)c2C)cc1
The “activity change, negative = inhibition” value of the first is lower: 61.9% for the first, 134% for the second.

Compared with `CN(C)C(=O)CSc1n[nH]c(-c2ccco2)n1`, `CCc1nc2nc(C)cc(Nc3ccc(F)c(Cl)c3)n2n1` is higher in “activity change, negative = inhibition” value: 2.01% for the first, 26.4% for the second.

In the case of `CC(=O)Nc1ccc(S(=O)(=O)N2N=NC3C2C2CC4C3(CN(C(=O)OC(C)(C)C)S4(=O)=O)O2)cc1` (stereo not given), the “activity change, negative = inhibition” value is reported as 33.6%.

Going from `CC1CC(C)CN(c2oc(-c3ccc(OCc4ccc(Cl)cc4)cc3)nc2C#N)C1` (stereo not given) to `COc1ccc(C(=O)CSc2c(C(C)C)cnc3c2c(=O)n(C)c(=O)n3C)cc1`, the “activity change, negative = inhibition” value rises from 10.1% [at 57 µM] to 28.3% [at 57 µM].

Compared with `C=CCNC(=O)c1ccc2nc(-c3ccco3)c(-c3ccco3)nc2c1`, `CN1CCN(C(CNC(=O)c2ccccc2F)c2ccc3c(c2)OCO3)CC1` (stereo not given) is higher in “activity change, negative = inhibition” value: -1.18% [at 57 µM] for the first, 23.5% [at 57 µM] for the second.

First: COC(=O)c1ccc2c(c1)N(CC(=O)Nc1ccc(C)c(C)c1)C(=O)c1ccccc1S2
Second: Nc1ncc(S(=O)(=O)Nc2ccc(OC(F)(F)F)cc2)cn1
The “activity change, negative = inhibition” value of the first is lower: 24.8% [at 57 µM] for the first, 25% [at 57 µM] for the second.

For `COCCNC(=O)Nc1ccc2nc(-c3ccco3)c(-c3ccco3)nc2c1`, the Potency was 8.91 µM (active).
In the case of `COc1ccc2c(c1)C(=C(C#N)C#N)C(=O)N2CCc1ccccc1`, the Potency is reported as 39.8 µM (active).
For `Cc1ccc(C(=O)O)cc1-c1ccc(/C=C2\SC(=O)N(CC(=O)Nc3ccc4c(c3)OCO4)C2=O)o1`, the Potency was 79.4 µM (active).
`O=S(=O)(Nc1ccc(O)c2ccccc12)c1ccc(OC(F)(F)F)cc1` was tested, and the Potency was 44.7 µM (active).
In the case of `C=CC(=O)Nc1ccc(Nc2ccnc(Nc3ccc(N4CCN(C)CC4)cc3)n2)cc1`, the Potency is reported as 44.7 µM (active).
With `COc1cc(/C=N/Nc2ccc(C)cc2)cc(Br)c1O` the Potency was 79.4 µM (active).
For `c1ccc(CSc2nnc(-c3ccco3)c(-c3ccco3)n2)cc1`, the Potency was 39.8 µM (active).
With `Clc1ccccc1CSc1nnc(-c2ccco2)c(-c2ccco2)n1` the Potency was 20 µM (active).
For `CC(C)(C)C1C/C(=C/c2ccco2)C(=O)/C(=C/c2ccco2)C1` (stereo not given), the Potency was 39.8 µM (active).
